The text below walks through data of PubChem BioAssay (NCI).

The nature of assay [1]: NCI Yeast Anticancer Drug Screen. Data for the rad50 strain (AID 155).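 Further: 0% = growth of vehicle-only cultures of the same strain.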 To be noted: S. cerevisiae rad50 strain growth inhibition, active compounds read high. The method, boiled down: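 A DNA repair-deficient yeast mutant serves as the test organism; compound-induced growth inhibition is calculated against vehicle-treated cells.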
The nature of assay [2]: NCI Yeast Anticancer Drug Screen. Data for the mec2-1 strain (AID 157). To be noted: S. cerevisiae mec2-1 strain, active compounds read high. The method, boiled down: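 Each compound was tested on mec2-1 yeast, a strain altered in DNA damage repair or cell cycle control. Growth inhibition is reported relative to vehicle.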
A short description of assay [3]: NCI Yeast Anticancer Drug Screen. Data for the sgs1 mgt1 strain (AID 161).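 Further: 0% = growth of cultures given vehicle only.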 The settings on record: S. cerevisiae sgs1 mgt1 strain, active compounds read high. In a few lines: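 Read-out: growth inhibition vs vehicle controls. Cells: mutant yeast strain deficient in DNA damage repair.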
Assay [4] can be described thus: NCI Yeast Anticancer Drug Screen. Data for the cln2 rad14 strain (AID 165).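 Further: 0% = growth equal to vehicle treated cultures.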 The settings on record: S. cerevisiae cln2 rad14 strain, active compounds read high. In a few lines: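 Test compounds were added to cln2 rad14 yeast cultures; inhibition of growth was then determined by comparison with vehicle treatment.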
Assay [5] is described as follows: NCI Yeast Anticancer Drug Screen. Data for the bub3 strain (AID 167). The settings on record: S. cerevisiae bub3 mutant strain, active compounds read high. In a few lines:
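Inhibition values come from growth of compound-treated mutant yeast normalised to vehicle-treated controls.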

The nature of assay [6]: NCI Yeast Anticancer Drug Screen. Data for the mlh1 rad18 strain (AID 175). The settings on record: S. cerevisiae mlh1 rad18 strain growth inhibition, active compounds read high. The method, boiled down: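 Inhibition values reflect reduced growth of mutant yeast versus vehicle-treated controls following compound exposure; the mutations affect DNA damage repair.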
[7] abbreviates: at 5.0 µM (retest, dose inferred, filed as 0.5).
[8] abbreviates: at 50.0 µM (retest, dose inferred, filed as 5.0).

Compounds without any hit were thinned out: in the full panel of roughly 79,000, 15% have a hit. Unmarked numbers belong to inactive results. Active and inactive are the calls of the source. No stated cut-off is given here; in the data, active means growth inhibition above about 70%; inactive means the rest.

For the compound `COc1cccc(CCCNC(=O)Cc2ccccc2CO)c1`, the growth inhibition in assay [1] (setting [7]) was 12%; in assay [1] (setting [8]) it was 14%; in assay [1] (at 50.0 µM) it was 34.2%; in assay [2] (setting [7]) it was 9%; in assay [2] (setting [8]), 5%; in assay [2] (at 50.0 µM), -55.1%. In addition, the growth inhibition in assay [3] (setting [7]) was 9%; in assay [3] (setting [8]) it was 12%; in assay [3] (at 50.0 µM), -13.8%; in assay [4] (setting [7]), 1%; in assay [4] (setting [8]), 5%; in assay [4] (at 50.0 µM) it was 7.7%. Also, the growth inhibition in assay [5] (setting [7]) is 11%; in assay [5] (setting [8]), 14%; in assay [5] (at 50.0 µM) it was -12.2%; in assay [6] (setting [7]), 13%; in assay [6] (setting [8]) it was 10%; in assay [6] (at 50.0 µM), -46.8%.

Consider `CC[n+]1c(/C=C/c2ccc(N(C)C)cc2)ccc2ccccc21`, for which the growth inhibition is -5% in assay [1] (setting [7]); 99% (active) in assay [1] (setting [8]); 99% (active) in assay [1] (at 50.0 µM); 23% in assay [2] (setting [7]); 99% (active) in assay [2] (setting [8]); 99.2% (active) in assay [2] (at 50.0 µM). Besides, the growth inhibition in assay [3] (setting [7]) is -2%; in assay [3] (setting [8]) it was 99% (active); in assay [3] (at 50.0 µM), 98% (active); in assay [4] (setting [7]), -5%; in assay [4] (setting [8]), 98% (active); in assay [4] (at 50.0 µM) it was 99% (active). Further, the growth inhibition in assay [5] (setting [7]) was 1%; in assay [5] (setting [8]), 99% (active); in assay [5] (at 50.0 µM), 98.8% (active); in assay [6] (setting [7]) it was 13%; in assay [6] (setting [8]) it was 99% (active); in assay [6] (at 50.0 µM), 98.5% (active).

`CCC(C)N(C(=O)c1ccccc1)c1ccccc1` (centres undefined): the growth inhibition is -1% in assay [1] (setting [7]); -2% in assay [1] (setting [8]); 2.8% in assay [1] (at 50.0 µM); 1% in assay [2] (setting [7]); -1% in assay [2] (setting [8]); 6.15% in assay [2] (at 50.0 µM). The growth inhibition in assay [3] (setting [7]) was 2%; in assay [3] (setting [8]), -3%; in assay [3] (at 50.0 µM), -7.35%; in assay [4] (setting [7]), 0%; in assay [4] (setting [8]), 3%; in assay [4] (at 50.0 µM), 39.8%. For the same compound, the growth inhibition is -3% in assay [5] (setting [7]); -1% in assay [5] (setting [8]); -4.45% in assay [5] (at 50.0 µM); -3% in assay [6] (setting [7]); 2% in assay [6] (setting [8]); -3.65% in assay [6] (at 50.0 µM).

In the case of `Oc1ccc(-c2ccc3ccccc3c2)cc1`, the growth inhibition was 2% in assay [1] (setting [7]); 98% (active) in assay [1] (setting [8]); 98.7% (active) in assay [1] (at 50.0 µM); 6% in assay [2] (setting [7]); 97% (active) in assay [2] (setting [8]); 99.3% (active) in assay [2] (at 50.0 µM). Moreover, the growth inhibition in assay [3] (setting [7]) was -3%; in assay [3] (setting [8]) it was 98% (active); in assay [3] (at 50.0 µM), 99.2% (active); in assay [4] (setting [7]) it was 3%; in assay [4] (setting [8]), 99% (active); in assay [4] (at 50.0 µM) it was 98.8% (active). The growth inhibition was 1% in assay [5] (setting [7]); 98% (active) in assay [5] (setting [8]); 99.2% (active) in assay [5] (at 50.0 µM); -2% in assay [6] (setting [7]); 99% (active) in assay [6] (setting [8]); 99.1% (active) in assay [6] (at 50.0 µM).

For the compound `COc1cc(/C=C/C(=O)c2ccc3ccccc3c2)cc(OC)c1OC`, the growth inhibition in assay [1] (setting [7]) is 38%; in assay [1] (setting [8]), 40%; in assay [1] (at 50.0 µM), 7.75%; in assay [2] (setting [7]) it was 49%; in assay [2] (setting [8]) it was 44%; in assay [2] (at 50.0 µM), 11.3%. Also, the growth inhibition was 1% in assay [3] (setting [7]); 45% in assay [3] (setting [8]); 34.4% in assay [3] (at 50.0 µM); 22% in assay [4] (setting [7]); 14% in assay [4] (setting [8]); -5.35% in assay [4] (at 50.0 µM). Moreover, the growth inhibition is 22% in assay [5] (setting [7]); 27% in assay [5] (setting [8]); 41.9% in assay [5] (at 50.0 µM); 37% in assay [6] (setting [7]); 44% in assay [6] (setting [8]); 22.6% in assay [6] (at 50.0 µM).

On to `CC/S(=N\S(=O)(=O)c1ccc(C)cc1)c1cccc[n+]1[O-]` (centres undefined), for which the growth inhibition in assay [1] (setting [7]) is 83% (active); in assay [1] (setting [8]) it was 97% (active); in assay [1] (at 50.0 µM) it was 96.1% (active); in assay [2] (setting [7]) it was 82% (active); in assay [2] (setting [8]), 99% (active); in assay [2] (at 50.0 µM), 96.7% (active). The growth inhibition in assay [3] (setting [7]) was 79% (active); in assay [3] (setting [8]), 98% (active); in assay [3] (at 50.0 µM), 98% (active); in assay [4] (setting [7]), 51%; in assay [4] (setting [8]), 98% (active); in assay [4] (at 50.0 µM) it was 91.2% (active). For the same compound, the growth inhibition in assay [5] (setting [7]) is 85% (active); in assay [5] (setting [8]) it was 98% (active); in assay [5] (at 50.0 µM), 96.3% (active); in assay [6] (setting [7]), 87% (active); in assay [6] (setting [8]), 98% (active); in assay [6] (at 50.0 µM), 95.4% (active).

On to `COc1ccc2c(c1)CCc1c(CO)c(COC(=O)NC(C)C)n(C)c1-2`, for which the growth inhibition was 87% (active) in assay [1] (setting [7]); 90% (active) in assay [1] (setting [8]); 95.8% (active) in assay [1] (at 50.0 µM); 98% (active) in assay [2] (setting [7]); 91% (active) in assay [2] (setting [8]); 97.7% (active) in assay [2] (at 50.0 µM). The growth inhibition is 96% (active) in assay [3] (setting [7]); 92% (active) in assay [3] (setting [8]); 96.5% (active) in assay [3] (at 50.0 µM); 3% in assay [4] (setting [7]); 85% (active) in assay [4] (setting [8]); 93.5% (active) in assay [4] (at 50.0 µM). Also, the growth inhibition was 5% in assay [5] (setting [7]), 40% in assay [5] (setting [8]) and 79.3% (active) in assay [5] (at 50.0 µM).

Take `c1ccc(C(CNCCN2CCCCCC2)C2CCCCC2)cc1` (centres undefined): the growth inhibition is 21% in assay [1] (setting [7]); 12% in assay [1] (setting [8]); 82.5% (active) in assay [1] (at 50.0 µM); 13% in assay [2] (setting [7]); 22% in assay [2] (setting [8]); 44.6% in assay [2] (at 50.0 µM). The growth inhibition in assay [3] (setting [7]) was 26%; in assay [3] (setting [8]) it was -9%; in assay [3] (at 50.0 µM), 89.8% (active); in assay [4] (setting [7]) it was 10%; in assay [4] (setting [8]), 16%; in assay [4] (at 50.0 µM), 74.7% (active). Moreover, the growth inhibition in assay [5] (setting [7]) is 22%; in assay [5] (setting [8]), 20%; in assay [5] (at 50.0 µM), 66.5%.

Consider `NCC(=O)N/N=C/c1ccc([N+](=O)[O-])o1`, for which the growth inhibition is 10% in assay [1] (setting [7]); 24% in assay [1] (setting [8]); 5.1% in assay [1] (at 50.0 µM); 4% in assay [2] (setting [7]); 17% in assay [2] (setting [8]); 44.3% in assay [2] (at 50.0 µM). For the same compound, the growth inhibition was 0% in assay [3] (setting [7]); 15% in assay [3] (setting [8]); 73.2% (active) in assay [3] (at 50.0 µM); -1% in assay [4] (setting [7]); 5% in assay [4] (setting [8]); 27.6% in assay [4] (at 50.0 µM). Further, the growth inhibition is 2% in assay [5] (setting [7]); 11% in assay [5] (setting [8]); 37.2% in assay [5] (at 50.0 µM); 8% in assay [6] (setting [7]); 30% in assay [6] (setting [8]); 20.4% in assay [6] (at 50.0 µM).

Turning to `c1cc2ccc1C1NCCCN1CCN1CCCNC1c1ccc(cc1)C1NCCCN1CCN1CCCNC21` (centres undefined), the growth inhibition in assay [1] (setting [7]) is 3%; in assay [1] (setting [8]), -11%; in assay [1] (at 50.0 µM), -8.3%; in assay [2] (setting [7]), -19%; in assay [2] (setting [8]), -2%; in assay [2] (at 50.0 µM), -22.6%. Moreover, the growth inhibition was -14% in assay [3] (setting [7]); 3% in assay [3] (setting [8]); -2% in assay [3] (at 50.0 µM); -25% in assay [4] (setting [7]); -8% in assay [4] (setting [8]); 53.2% in assay [4] (at 50.0 µM). The growth inhibition in assay [5] (setting [7]) was -1%; in assay [5] (setting [8]), -1%; in assay [5] (at 50.0 µM) it was 4.1%; in assay [6] (setting [7]), -28%; in assay [6] (setting [8]), -14%; in assay [6] (at 50.0 µM) it was -31.4%.
